D2 antagonist: HTS Assay for Allosteric Antagonists of the Human D2 Dopamine Receptor: Primary Screen for Antagonists | actives 2% (n = 340,000) | HEK293 TREx D2 cells, calcium flux, dopamine EC80 | inhibition, % at 10 µM | AID 485344, 2010; in the data active = inhibition above about 30%; inactive = below that, where a call was filed
Target sequence (P14416 whole entry, looked up): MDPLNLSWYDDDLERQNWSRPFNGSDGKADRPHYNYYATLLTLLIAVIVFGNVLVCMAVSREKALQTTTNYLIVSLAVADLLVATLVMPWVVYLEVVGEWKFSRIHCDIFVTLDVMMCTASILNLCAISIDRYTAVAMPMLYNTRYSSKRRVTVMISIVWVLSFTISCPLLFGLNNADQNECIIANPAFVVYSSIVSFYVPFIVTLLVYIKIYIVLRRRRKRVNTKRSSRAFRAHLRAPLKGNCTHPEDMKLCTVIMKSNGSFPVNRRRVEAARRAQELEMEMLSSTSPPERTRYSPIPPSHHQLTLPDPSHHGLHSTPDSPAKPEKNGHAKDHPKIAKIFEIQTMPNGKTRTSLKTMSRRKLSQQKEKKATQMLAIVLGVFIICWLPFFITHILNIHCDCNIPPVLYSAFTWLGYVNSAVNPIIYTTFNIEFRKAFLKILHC
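Inhibition of EC80 dopamine-driven calcium flux, recorded kinetically, defines activity here; cells are a tetracycline-induced HEK293 T-REx line expressing force-coupled D2.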
LDHA inh: qHTS assay for inhibitors of human lactate dehydrogenase; L-lactate dehydrogenase A chain (Homo sapiens), P00338; purified LDHA, NADH/diaphorase-resazurin fluorescence; active compounds read low; actives 0.15% (n = 480,000); activity change, % (values are at about 110 or 230 µM); in the data active = activity change below about -30%; inconclusive = mostly about -25% to -30%
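Remaining NADH was detected by diaphorase (0.133 mg/mL) converting 37 µM resazurin to fluorescent resorufin, read at 0 and 20 minutes. The preceding 5-minute room-temperature reaction used 2 nM LDHA, 0.2 mM sodium pyruvate and 0.06 mM NADH at pH 7.4.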
D2 ag-1: Beta-Arrestin HTS for Positive Allosteric Modulators of the Human D2 Dopamine Receptor: Agonists. DiscoveRx PathHunter D2 beta-arrestin, luminescence, 90 min; 100% = 57 uM dopamine signal. AID 624465, 2012. activation, % (no concentration beside the values). actives 0.084% (n = 360,000). D(2) dopamine receptor (Homo sapiens), P14416; in the data active = activation above about 40%; inconclusive = between about 15% and that limit
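DiscoveRx PathHunter D2 beta-arrestin cells (2,100/well) attached overnight, then compound-stimulated 90 min at 37 C in HBSS/10 mM HEPES/0.1% Tween-20 buffer; beta-galactosidase complementation read by luminescence after 1 h at ambient temperature. Dopamine 57 uM final (EC100) as control.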
D2 ag-2: HTS Assay for Allosteric Agonists of the Human D2 Dopamine Receptor: Primary Screen for Agonists. D(2) dopamine receptor (Homo sapiens), P14416. HEK293 T-REx D2 cells, calcium flux agonist mode. activation, % at 2 µM. actives 0.53% (n = 340,000). AID 485358, 2010;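 active = activation over 3 SD above normal in the single-dose calcium agonist read, cut at about 30% in these data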
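Tetracycline-induced HEK293 T-REx cells with force-coupled D2 receptor, plated overnight at 30 C, loaded with no-wash calcium dye. After a 10 s baseline, compound was pin-added and calcium flux read kinetically for 180 s; calcium rises flagged agonists.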
D2 PAM-1: Beta-Arrestin HTS for Positive Allosteric Modulators of the Human D2 Dopamine Receptor: Potentiators; D(2) dopamine receptor (Homo sapiens), P14416; DiscoveRx D2 beta-arrestin cells, luminescence, 90 min; 100% = 57 uM dopamine signal; potentiation, % (concentration not given with the values); actives 0.23% (n = 360,000); in the data active = potentiation above about 50%; inconclusive = mostly about 30% to 49%
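D2 cells co-treated with compound plus 50 nM dopamine (EC20) for 90 min at 37 deg C to detect potentiation. Beta-arrestin recruitment was read as enzyme-fragment luminescence after 1 h at ambient temperature. Full response was set by 57 uM dopamine.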
D2 PAM-2: HTS Assay for Positive Allosteric Modulators of the Human D2 Dopamine Receptor: Primary Screen for Potentiators; HEK293 T-REx D2, calcium flux, EC20 dopamine potentiation; potentiation, % at 10 µM; actives 0.34% (n = 340,000); AID 485347, 2010;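 active = potentiation over 3 SD above the plate norm, cut at about 30% in these data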
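Potentiation of an EC20 dopamine calcium response measured kinetically over 180 s, after a preceding 180 s compound-only read flagging agonists. Cells: inducible Hek293 Trex D2 line, 4000/well, cultured overnight at 30 C before dye loading.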
Hits are given with their value; n = inactive; u = inconclusive; x = not tested or not shown; ! = not confirmed by another sample. In the library only some 2.1% were active in any assay of this set; here they are far more common.

SMILES	D2 antagonist	LDHA inh	D2 ag-1	D2 ag-2	D2 PAM-1	D2 PAM-2
CCc1ccc2oc(=O)cc(CN3CCN(Cc4ccccc4)CC3)c2c1	39	n	n	n	n	n
CC1(C)C(=S)N(Cc2ccccc2)c2ccccc21	n	n	n	n	63	n
O=C(NCc1ccccc1)c1onc(CSc2ccccc2)c1C(=O)NCC1CC1	38.8	n	n	n	n	n
COc1ccc(/C=C2\SC(=O)N(CCNC(=O)Cn3cnnn3)C2=O)cc1	n	n	n	n	n	n
CC(C)Cn1c(N)c(C(=O)COC(=O)c2c(F)cccc2F)c(=O)n(C)c1=O	45	n	n	n	n	n
COC(=O)c1cccc(-n2cnnn2)c1	n	n	n	n	n	n
O=C(O)c1ccc2noc(-c3ccccc3)c2c1	n	n	n	n	n	n
COc1cccc(OC)c1OCCCNC1CCCC1	48	n	n	n	n	n
Cc1onc(-c2c(Cl)cccc2Cl)c1CO/N=C(\C#N)c1c(Cl)cccc1Cl	30	n	n	n	n	n
CC(C)CC(=O)C(C#N)C(=O)NCc1ccccc1 (stereo not given)	x	n	x	x	x	x
Cn1c(=O)c2sccc2n2c(CCCC(=O)NCc3ccc(F)cc3)nnc12	n	n	n	n	n	33.0
Brc1cccc(CNCc2ccc(Cn3cncn3)cc2)c1	x	n	x	x	x	x
O=C(CSc1nc(=O)n(Cc2ccco2)c2c1CCC2)NCc1ccco1	x	n	x	x	x	x
Cc1cc2ccccc2n1CC(=O)N(Cc1ccccc1)C1CC1	x	n	x	x	x	x
O=C(Cn1cnc2c(nnn2-c2ccccc2)c1=O)NCCc1ccccc1	n	n	n	n	n	56
Cc1ccccc1C(=O)NCc1nnc(SCC(=O)N2CCN(c3ccccc3)CC2)n1C	38.6	n	n	n	n	n
CN(C)/C=C1\Oc2ccc3ccccc3c2C1=O	n	n	n	n	n	n
CCCCn1nc(C(=O)N(C)C2CCS(=O)(=O)C2)c2ccccc2c1=O (stereo not given)	x	n	x	x	x	x
COc1ccc(/C=C2\SC(=O)N(CCNC(=O)C3CC(=O)N(c4ccccc4)C3)C2=O)cc1 (stereo not given)	n	n	n	n	n	37
Cc1cc(C(=O)NCc2ccc(S(N)(=O)=O)cc2)c(C)o1	30	n	n	n	n	n
Cc1ccc(NS(=O)(=O)c2cc([N+](=O)[O-])ccc2N/N=C/c2ccc(C#N)cc2)c(C)c1	x	n	x	x	x	x
Cc1ccc(C(=O)C2CCN(CC(=O)Nc3ccc(N(C)C)cc3)CC2)cc1	33	n	n	n	n	n
COc1ccc(C/C(N)=N/OC(=O)c2cccc([N+](=O)[O-])c2)cc1	n	n	n	n	50.5	n
O=C(NCC1CCCO1)Nc1c(NC2CCCC2)c2ccccc2oc1=O (stereo not given)	x	n	x	x	x	x
COc1ccc(C2C3=C(CC(C)(C)CC3=O)Nc3n[nH]c(C)c32)cc1 (stereo not given)	x	n	n	x	n	x
SMILES	D2 antagonist	LDHA inh	D2 ag-1	D2 ag-2	D2 PAM-1	D2 PAM-2
Cc1ccccc1Cn1ccc(NC(=O)c2nn(C)cc2[N+](=O)[O-])n1	31	n	n	n	n	n
O=C(O)CC/C(=N\Nc1ccc(S(=O)(=O)N2CCCC2)cc1[N+](=O)[O-])c1cccs1	n	n	n	n	n	n
CC(=O)c1cccc(OCC(O)CNCCc2ccc(Cl)cc2)c1 (stereo not given)	n	n	n	n	n	n
C=CCN1C(=O)CN=C1Nc1cccc(C)c1	x	n	n	x	n	x
O=C(CCC(=O)c1ccc(F)cc1)Nc1cc(Cl)cc(Cl)c1	39	n	n	n	n	n
C[n+]1cnc(-c2ccccc2)cc1-c1ccccc1	n	-49	n	n	n	n
O=C(O)c1cc(Cl)c(Cl)c(Cl)c1	x	n	x	x	x	x
O=S(=O)(c1ccc2c(c1)OCO2)N1CCN(c2nnnn2-c2ccccc2)CC1	36	n	n	n	n	n
Cc1ccc(C(C)C)c(OCCN(C)C)c1	n	n	n	n	n	n
Cc1c(Cc2ccccc2)sc(/N=C/c2c(O)ccc3ccccc23)c1C(N)=O	n	n	n	n	57.3	n
CCOc1ccc2oc(=O)cc(CN3CCN(c4ccccc4)CC3)c2c1	x	-30!	x	x	x	n
Cc1nc2sccn2c(=O)c1CCN1CCC(=C(c2ccc(F)cc2)c2ccc(F)cc2)CC1	78	n	n	n	n	n
CCOc1ccc([C@H]2C3=C(C[C@H](c4ccc(OC)c(OC)c4)CC3=O)Nc3[nH][nH]c(=O)c32)cc1	x	n	x	x	x	x
CCOC(=O)C1=C(CNCCc2ccc(Cl)cc2)NC(=O)NC1c1ccc2c(c1)OCO2 (stereo not given)	n	n	n	n	n	31
O=C(Nc1ccccn1)c1cc(-c2ccco2)nc2ccccc12	x	n	x	x	x	x
COc1cccc(/C=C/C(=O)Nc2ccc(C(=O)Nc3cccc(S(N)(=O)=O)c3)cc2)c1OC	77	n	n	n	n	n
O=C(NCc1ccc2c(c1)OCO2)c1ccc(-c2csc(C3CC3)n2)cc1	x	n	x	x	x	x
C=CCc1ccccc1OCC(O)CN1CCN(Cc2ccc3c(c2)OCO3)CC1 (stereo not given)	64	n	n	n	n	n
CN(C)c1ccc(/C=C/C(=O)c2c(O)c3ccccc3oc2=O)cc1	n	n	n	39	n	n
CSCCC(NC(=O)c1ccccc1)C(=O)NCCc1ccc2c(c1)OCCO2 (stereo not given)	66	n	n	n	n	n
O=C1CCC/C(=N/NS(=O)(=O)c2ccc(Br)cc2)C1	x	n	x	x	x	x
CNC(=O)CCS(=O)(=O)Cc1coc(-c2ccc(F)cc2)n1	x	n	x	x	x	x
Clc1ccc(Nc2ncnc3ccc(Br)cc23)cc1	34	n	n	n	n	n
CCn1cnc2sc(C(=O)N3CCN(Cc4ccc5c(c4)OCO5)CC3)c(C)c2c1=O	n	x	x	33.5	x	n
CC(C)NCCOc1cccc(Br)c1	n	n	n	n	n	n
Nc1nc(N)c2c(ccc3nccc32)[nH]1	n	n	n	n	52	n
